Assay [1] is described as follows: viability loss in pontine glioma line – cell-based, JHH-DIPG-1, MIPE4.0, CellTiter-Glo, qHTS, dose response (AID 1347062; cut-off not given, nearly all actives have AC50 up to about 27 µM;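 on AC50: cells exposed to compound for two days before readout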). Particulars: JHH-DIPG-1 viability, CellTiter-Glo ATP luminescence. (In general: In ATP-based viability assays light output follows the ATP content of the culture.)
Assay [2] in a line: viability loss in pontine glioma line – cell-based, SU-DIPG-IV, MIPE4.0, CellTiter-Glo, qHTS, dose response (AID 1347063; cut-off not given, nearly all actives have AC50 up to about 30 µM;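 further: compound exposure lasted 48 hours before the viability readout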). Particulars: CellTiter-Glo ATP luminescence.
Assay [3] is described as follows: viability loss in pontine glioma line – cell-based, SU-DIPG-XXV, MIPE5.0, CellTiter-Glo, qHTS, dose response (AID 1347065; cut-off not given, nearly all actives have AC50 up to about 26 µM;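 further: cells exposed to compound for 48 hours before ATP readout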). Particulars: CellTiter-Glo ATP luminescence.
Assay [4] can be described thus: growth inhibition of DIPG cells – cell-based, MIPE4.0 library, CellTiter-Glo luminescence, qHTS (AID 1347066; cut-off not given, nearly all actives have AC50 up to about 30 µM;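 further: cells exposed to compound for 48 hours before readout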). The conditions noted are these: SU-DIPG-VI viability, CellTiter-Glo ATP luminescence.
The nature of assay [5]: growth inhibition of DIPG cells – cell-based, MIPE5.0 library, qHTS (AID 1347068; cut-off not given, nearly all actives have IC50 up to about 30 µM;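 on IC50: cells exposed to compound for 48 hours before viability readout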). The conditions noted are these: SU-DIPG-XXV viability. (In general: qHTS replaces the single test concentration by a dilution series.)
The nature of assay [6]: viability loss in pontine glioma line – cell-based, SU-DIPG-XIII, MIPE5.0, CellTiter-Glo, qHTS, dose response (AID 1347064; cut-off not given, nearly all actives have AC50 up to about 23 µM;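 on AC50: cells exposed to compound for 48 hours before the viability read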). Particulars: CellTiter-Glo ATP luminescence.
Assay [7] can be described thus: viability loss with induced miR-34 in A549 – imaging, A549 dox-inducible miR-34, nuclei and caspase counts, primary screen (AID 1347080;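 active means compounds whose cell count with miR-34 switched on is under 0.7 times the count with it off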). Particulars: A549 miR-34 inducible, Hoechst nuclei count, 48 h.
The nature of assay [8]: compounds altering HSF1 focus formation in cells – imaging, Selleck Cancer Library (AID 1347162; in the data active means plate-normalised HSF1 focus index below about 0.46). Particulars: human cells, HSF1 nuclear foci imaging, at 10 µM; SSMD: measured here: HSF1 foci SSMD mean; cell count: measured here: cell number; plate-normalised HSF1 focus index: stronger effect = lower value.
Assay [9] is described as follows: MELAS cybrid and Rieske KO viability enhancers – cell-based, MELAS cybrids, Rieske KO mouse fibroblasts, CellTiter-Glo, primary screen (AID 1508586;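 active means mean z-score across replicates of 1.96 or higher in either the MELAS or the Rieske mutant cell line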;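 further: z relative to plate mean and SD of compound and empty wells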). Particulars: low glucose.
Assay [10] can be described thus: drug combination growth inhibition, ovarian cancer – cell-based, oncology-focused library, rucaparib conditional, profiling panel (AID 1508598). The conditions noted are these: patient-derived ovarian cancer cells, CellTiter-Glo viability, 144 h, stronger effect = lower value.
Where [11] appears, read: stronger effect = lower value, cell number ratio, induced over uninduced.
[12] abbreviates: measured here: relative caspase fold change +Dox/-Dox.
Where [13] appears, read: measured here: total cells with miR-34 induction, stronger effect = lower value.
Where [14] appears, read: measured here: total cells without miR-34 induction.
Where [15] appears, read: MELAS cybrid survival, CellTiter-Glo 48 h, stronger effect = higher value.
Where [16] appears, read: Rieske KO mouse fibroblast survival, CellTiter-Glo 72 h.
Setting [17] is: at 0.000305 µM, OCI-C5x cells, with rucaparib 10 µM, 100% = cells with rucaparib alone.
[18] abbreviates: at 0.000305 µM, OCI-C5x cells, without rucaparib.
Setting [19] is: at 0.000305 µM, OCI-P5x cells, with rucaparib 20 µM, 100% = cells with rucaparib alone.
Setting [20] is: at 0.000305 µM, OCI-P5x cells, without rucaparib.
Setting [21] is: at 0.00122 µM, OCI-C5x cells, with rucaparib 10 µM, 100% = cells with rucaparib alone.
Where [22] appears, read: at 0.00122 µM, OCI-C5x cells, without rucaparib.
Where [23] appears, read: at 0.00122 µM, OCI-P5x cells, with rucaparib 20 µM, 100% = cells with rucaparib alone.
Setting [24] is: at 0.00122 µM, OCI-P5x cells, without rucaparib.
Setting [25] is: at 0.00488 µM, OCI-C5x cells, with rucaparib 10 µM, 100% = cells with rucaparib alone.
Setting [26] is: at 0.00488 µM, OCI-C5x cells, without rucaparib.
Where [27] appears, read: at 0.00488 µM, OCI-P5x cells, with rucaparib 20 µM, 100% = cells with rucaparib alone.
[28] abbreviates: at 0.00488 µM, OCI-P5x cells, without rucaparib.
The mark [29] stands for this setting: at 0.0195 µM, OCI-C5x cells, with rucaparib 10 µM, 100% = cells with rucaparib alone.
The mark [30] stands for this setting: at 0.0195 µM, OCI-C5x cells, without rucaparib.
Where [31] appears, read: at 0.0195 µM, OCI-P5x cells, with rucaparib 20 µM, 100% = cells with rucaparib alone.
Setting [32] is: at 0.0195 µM, OCI-P5x cells, without rucaparib.
The mark [33] stands for this setting: at 0.0781 µM, OCI-C5x cells, with rucaparib 10 µM, 100% = cells with rucaparib alone.
[34] abbreviates: at 0.0781 µM, OCI-C5x cells, without rucaparib.
Setting [35] is: at 0.0781 µM, OCI-P5x cells, with rucaparib 20 µM, 100% = cells with rucaparib alone.
Where [36] appears, read: at 0.0781 µM, OCI-P5x cells, without rucaparib.
[37] abbreviates: at 0.313 µM, OCI-C5x cells, with rucaparib 10 µM, 100% = cells with rucaparib alone.
Setting [38] is: at 0.313 µM, OCI-C5x cells, without rucaparib.
The mark [39] stands for this setting: at 0.313 µM, OCI-P5x cells, with rucaparib 20 µM, 100% = cells with rucaparib alone.
Where [40] appears, read: at 0.313 µM, OCI-P5x cells, without rucaparib.
Setting [41] is: at 1.25 µM, OCI-C5x cells, with rucaparib 10 µM, 100% = cells with rucaparib alone.
Where [42] appears, read: at 1.25 µM, OCI-C5x cells, without rucaparib.
Where [43] appears, read: at 1.25 µM, OCI-P5x cells, with rucaparib 20 µM, 100% = cells with rucaparib alone.
The mark [44] stands for this setting: at 1.25 µM, OCI-P5x cells, without rucaparib.
Setting [45] is: at 5 µM, OCI-C5x cells, with rucaparib 10 µM, 100% = cells with rucaparib alone.
Setting [46] is: at 5 µM, OCI-C5x cells, without rucaparib.
[47] abbreviates: at 5 µM, OCI-P5x cells, with rucaparib 20 µM, 100% = cells with rucaparib alone.
Setting [48] is: at 5 µM, OCI-P5x cells, without rucaparib.

As a reminder, the AC50 is the midpoint of the concentration-response curve, whichever way the signal moves. A word on the IC50: it is the concentration needed to halve the response being measured. As a reminder, the viability is a read-out of living cells in per cent, often relative to untreated cells.

Results filed as inconclusive are left out. Active and inactive are the calls of the source.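 How the source made its calls, unless noted: active means normalized viability below 100% at a tested concentration; inactive means the rest.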

Turning to `Oc1ccc(C2=Cc3ccc(O)cc3OC2)cc1`, the half-maximal activity concentration (AC50) in assay [1] was 8.33 µM (active); in assay [2] it was 3.32 µM (active). In addition, the compound was classed as inactive in assay [3].
For the compound `CCOC(=O)N1CCN(/[N+]([O-])=N/Oc2cc(O/N=[N+](\[O-])N3CCN(C(=O)OCC)CC3)c([N+](=O)[O-])cc2[N+](=O)[O-])CC1`, the AC50 in [1] was 9.35 µM (active); in [2], 23.5 µM (active).
In the case of `Cn1cc(-c2ccncc2)c(-c2ccc(OCc3ccc4ccccc4n3)cc2)n1`, the call in assay [1], in assay [2], in [4] and in assay [5] was inactive. The AC50 in assay [3] was 23.5 µM (active).
Regarding `Nc1nccc(Oc2ccc(NC(=O)c3c[nH]cc(-c4ccc(F)cc4)c3=O)cc2F)c1Cl`, the concentration at half-maximal activity (AC50) is 18.7 µM (active) in [1], 16.6 µM (active) in assay [2], 14.8 µM (active) in [6] and 26.4 µM (active) in assay [4]. Besides, the IC50 in assay [5] is 23.5 µM (active). The fold change was 0.93 (inactive) in assay [7] (setting [11]) and 0.882 in assay [7] (setting [12]). The values for the cell count in assay [7] (setting [13]), in [7] (setting [14]) and in [8] were 7750, 8330 and 7240, respectively. The compound also had an SSMD in assay [8] of -0.396. Further, in assay [8], the plate-normalised HSF1 focus index is 0.991 (inactive). Besides, the figures for the z-score in [9] (setting [15]) and in [9] (setting [16]) were -0.165 (inactive) and 0.168, respectively. Moreover, the viability in assay [10] (setting [17]) was 110% (inactive); in assay [10] (setting [18]) it was 130% (inactive); in [10] (setting [19]) it was 100% (inactive); in [10] (setting [20]), 117% (inactive); in assay [10] (setting [21]), 108% (inactive); in assay [10] (setting [22]) it was 127% (inactive). In addition, the viability in [10] (setting [23]) was 101% (inactive); in [10] (setting [24]) it was 114% (inactive); in assay [10] (setting [25]), 118% (inactive); in assay [10] (setting [26]) it was 134% (inactive); in assay [10] (setting [27]), 106% (inactive); in assay [10] (setting [28]) it was 111% (inactive). For the same compound, the viability in assay [10] (setting [29]) is 117% (inactive); in assay [10] (setting [30]), 140% (inactive); in [10] (setting [31]), 98.3% (active); in [10] (setting [32]) it was 107% (inactive); in assay [10] (setting [33]) it was 104% (inactive); in [10] (setting [34]), 122% (inactive). Moreover, the viability in assay [10] (setting [35]) was 106% (inactive); in assay [10] (setting [36]), 98.3% (active); in assay [10] (setting [37]), 133% (inactive); in assay [10] (setting [38]), 122% (inactive); in assay [10] (setting [39]), 102% (inactive); in [10] (setting [40]), 99.4% (active). Also, the viability in assay [10] (setting [41]) was 132% (inactive); in assay [10] (setting [42]) it was 123% (inactive); in assay [10] (setting [43]), 99.9% (active); in assay [10] (setting [44]), 101% (inactive); in [10] (setting [45]), 149% (inactive); in assay [10] (setting [46]), 139% (inactive). Besides, the figures for the viability in [10] (setting [47]) and in assay [10] (setting [48]) were 59% (active) and 89.1% (active), respectively.
On to `COc1ccc(C[C@@H](C)[C@@H](C)Cc2ccc(OC)c(OC)c2)cc1OC`, for which the concentration at half-maximal activity (AC50) in assay [1] is 1.18 µM (active).
In the case of `CCCS(=O)(=O)Nc1ccc(F)c(C(=O)c2c[nH]c3ncc(-c4ccc(Cl)cc4)cc23)c1F`, the outcome in [1], in assay [6], in assay [4] and in [5] was inactive. For the same compound, the AC50 in [2] was 14.8 µM (active). Moreover, the fold change in [7] (setting [11]) was 0.763 (inactive); in [7] (setting [12]) it was 1. The cell count worked out at 5420 in [7] (setting [13]), 7100 in assay [7] (setting [14]) and 6960 in assay [8]. In assay [8], the SSMD came to 2.8. For the same compound, the plate-normalised HSF1 focus index in assay [8] is 1.15 (inactive). The z-score in [9] (setting [15]) is -0.461 (inactive); in assay [9] (setting [16]), -0.424. In addition, the viability was 120% (inactive) in [10] (setting [17]); 96.8% (active) in [10] (setting [18]); 95.6% (active) in assay [10] (setting [19]); 93% (active) in assay [10] (setting [20]); 112% (inactive) in assay [10] (setting [21]); 111% (inactive) in assay [10] (setting [22]). The viability in assay [10] (setting [23]) is 99.5% (active); in assay [10] (setting [24]) it was 96.2% (active); in assay [10] (setting [25]), 123% (inactive); in [10] (setting [26]), 106% (inactive); in [10] (setting [27]), 103% (inactive); in [10] (setting [28]), 99% (active). Moreover, the viability was 107% (inactive) in assay [10] (setting [29]); 107% (inactive) in assay [10] (setting [30]); 107% (inactive) in assay [10] (setting [31]); 102% (inactive) in assay [10] (setting [32]); 105% (inactive) in assay [10] (setting [33]); 107% (inactive) in assay [10] (setting [34]). The viability in assay [10] (setting [35]) is 103% (inactive); in assay [10] (setting [36]) it was 104% (inactive); in assay [10] (setting [37]) it was 106% (inactive); in assay [10] (setting [38]) it was 107% (inactive); in assay [10] (setting [39]), 93.7% (active); in [10] (setting [40]) it was 105% (inactive). The viability was 49.6% (active) in assay [10] (setting [41]); 35% (active) in [10] (setting [42]); 45.5% (active) in [10] (setting [43]); 10.7% (active) in assay [10] (setting [44]); 97.9% (active) in [10] (setting [45]); 105% (inactive) in assay [10] (setting [46]). The figures for the viability in assay [10] (setting [47]) and in assay [10] (setting [48]) were 49.3% (active) and 16.3% (active), respectively.

For the origin of these results see PubChem BioAssay.
